In PubChem BioAssay (NCI):
Where “and” joins values, the source holds several entries; their conditions need not be identical. Equal entries are not always repeated. About 83,000 compounds went through this panel and 20% of them were active in at least one assay; those are over-represented in the sample as a whole.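 Cell lines were cultured in 96-well plates, exposed to a single compound concentration, and assessed for percent growth 48 hours later.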 Calls of active or inactive are those of the source. The calls were made as follows: active = growth percent below 10; inactive = the rest.

Experiments:
Assay in all cases: NCI-60 one-dose screen, 48 h (100 = growth as untreated, 0 = no growth, -100 = all killed)
Conditions in all cases: 10 µM unless noted
[1] = test system: DU-145 prostate
[2] = test system: K-562 leukemia
[3] = test system: MALME-3M melanoma
[4] = test system: MDA-MB-231 breast
[5] = test system: RXF 393 renal
[6] = test system: SF-268 CNS
[7] = test system: SF-295 CNS
[8] = test system: SF-539 CNS
[9] = test system: UACC-257 melanoma
[10] = test system: M14 melanoma
[11] = test system: HCT-15 colon
[12] = test system: HT29 colon
[13] = test system: SNB-75 CNS
[14] = test system: SNB-19 CNS
[15] = test system: U251 CNS
[16] = test system: PC-3 prostate
[17] = test system: SK-MEL-5 melanoma
[18] = test system: LOX IMVI melanoma
[19] = test system: SK-MEL-28 melanoma
[20] = test system: UACC-62 melanoma

| Compound | growth [1] | growth [2] | growth [3] | growth [4] | growth [5] | growth [6] | growth [7] | growth [8] | growth [9] | growth [10] | growth [11] | growth [12] | growth [13] | growth [14] | growth [15] | growth [16] | growth [17] | growth [18] | growth [19] | growth [20] |
| --- | --- | --- | --- | --- | --- | --- | --- | --- | --- | --- | --- | --- | --- | --- | --- | --- | --- | --- | --- | --- |
| CN1CCN(Cc2occc(=O)c2O)CCN(C)CCN(Cc2occc(=O)c2O)CC1 | 124% (inactive) and 61.6% (inactive) | 101% (inactive) and 16.6% (inactive) | 106% (inactive) and 72% (inactive) | 106% (inactive) and 62.3% (inactive) | 96.6% (inactive) and 72.9% (inactive) | 113% (inactive) and 63.7% (inactive) | 102% (inactive) and 76.2% (inactive) | 93.7% (inactive) and 48% (inactive) | 61.6% (inactive) | 105% (inactive) and 52.9% (inactive) | 107% (inactive) and 36% (inactive) | 96.3% (inactive) and 11.1% (inactive) | 100% (inactive) | 98% (inactive) and 87.6% (inactive) | 94.8% (inactive) and 23.1% (inactive) | 80.3% (inactive) and 35.6% (inactive) | 81.4% (inactive) and 47.8% (inactive) | 99.1% (inactive) and 43% (inactive) | 64.4% (inactive) | – |
| NC(=O)NO | 110% (inactive) and 56.7% (inactive) | 113% (inactive) and 77% (inactive) | 102% (inactive) and 57.8% (inactive) | 98.8% (inactive) and 84.4% (inactive) | 116% (inactive) and 25.5% (inactive) | 102% (inactive) and 70.4% (inactive) | 99.4% (inactive) and 50.3% (inactive) | 104% (inactive) and 47.4% (inactive) | 102% (inactive) and 44% (inactive) | 104% (inactive) | 106% (inactive) and 72.2% (inactive) | 104% (inactive) and 70.3% (inactive) | 91.7% (inactive) and 60.3% (inactive) | – | 96.6% (inactive) and 65.5% (inactive) | 106% (inactive) and 72.6% (inactive) | 106% (inactive) and 80.5% (inactive) | 101% (inactive) and 59% (inactive) | 107% (inactive) and 45.5% (inactive) | 103% (inactive) and 74.6% (inactive) |
| CCN(CC)CCCC(C)Nc1ccnc2cc(Oc3ccccc3)ccc12 (stereo not given) | 91.4% (inactive) and 87.4% (inactive) | 1.73% (active) and 41.2% (inactive) | 78% (inactive) and 89.4% (inactive) | 40.1% (inactive) and 34.1% (inactive) | 17.8% (inactive) and 70.7% (inactive) | 54.5% (inactive) and 67.1% (inactive) | 81.5% (inactive) and 74.9% (inactive) | 1.83% (active) and 4.93% (active) | -67.2% (active) and -56.4% (active) | -43.4% (active) and -81.6% (active) | 52.7% (inactive) and 54.5% (inactive) | 30.1% (inactive) | 62.9% (inactive) and 99.8% (inactive) | 83.5% (inactive) and 94.5% (inactive) | – | 61.9% (inactive) and 67.7% (inactive) | -87.1% (active) and 79.6% (inactive) | 22.2% (inactive) and 39.3% (inactive) | 1.01% (active) and 85.5% (inactive) | 60.9% (inactive) and 92.8% (inactive) |
| CC(C)(O)Cn1cc(-c2ccc3nc(OC4CC4)ccc3c2)c2c(N)ncnc21 | 102% (inactive) and 75.6% (inactive) | 88% (inactive) and 35.8% (inactive) | 70.2% (inactive) and 44.2% (inactive) | 69.2% (inactive) and 46.4% (inactive) | 73.3% (inactive) and 50.5% (inactive) | 91.2% (inactive) and 57.1% (inactive) | 79.2% (inactive) and 56.7% (inactive) | 81.6% (inactive) and 58.6% (inactive) | 70.8% (inactive) | 80.6% (inactive) and 62.3% (inactive) | 95.3% (inactive) and 73.8% (inactive) | 74% (inactive) and 44.6% (inactive) | 40.2% (inactive) and 37.9% (inactive) | – | – | 56.8% (inactive) and 48.2% (inactive) | 84.3% (inactive) and 37.8% (inactive) | 72.8% (inactive) and 30.4% (inactive) | 101% (inactive) and 71.5% (inactive) | 48.4% (inactive) |
| Cc1n[nH]c(=O)n(/N=C\c2c[nH]c3ccccc23)c1=O | 118% (inactive) | 93.7% (inactive) | 97% (inactive) | 123% (inactive) | 96.3% (inactive) | 99.6% (inactive) | 102% (inactive) | 104% (inactive) | 104% (inactive) | 121% (inactive) | 105% (inactive) | 101% (inactive) | 84% (inactive) | 105% (inactive) | – | 97.9% (inactive) | 102% (inactive) | 99.4% (inactive) | 105% (inactive) | 107% (inactive) |
| O=C1NC(=O)C2(CCc3ccccc32)N1 (stereo not given) | 123% (inactive) and 102% (inactive) | 116% (inactive) and 83.6% (inactive) | 97% (inactive) and 96.7% (inactive) | 106% (inactive) and 97.2% (inactive) | 95.3% (inactive) | 99% (inactive) and 107% (inactive) | 96.5% (inactive) and 96% (inactive) | 90% (inactive) and 105% (inactive) | 107% (inactive) and 86.1% (inactive) | 107% (inactive) and 96.5% (inactive) | 104% (inactive) and 108% (inactive) | 104% (inactive) and 109% (inactive) | 96.2% (inactive) and 94.1% (inactive) | 96.2% (inactive) and 103% (inactive) | – | 133% (inactive) and 88.2% (inactive) | 99.4% (inactive) and 108% (inactive) | 103% (inactive) and 95.7% (inactive) | 123% (inactive) | 100% (inactive) and 96.7% (inactive) |
| CCN(CC)CCCC(C)Nc1cnc(C(=O)Nc2cc(F)cc3cccnc23)cn1 (stereo not given) | 63.3% (inactive) and -82.2% (active) | 3.95% (active) and 4.95% (active) | -8.34% (active) and -76.1% (active) | 59.4% (inactive) and -55% (active) | 33.8% (inactive) and -84.4% (active) | 51.9% (inactive) and -92.1% (active) | 71.2% (inactive) and 3.03% (active) | 83.1% (inactive) and 8.22% (active) | 76.8% (inactive) and -12.4% (active) | 21.9% (inactive) and -5.6% (active) | 24.5% (inactive) and -32.9% (active) | 11.8% (inactive) and 5.33% (active) | – | 83.1% (inactive) and -87.9% (active) | – | 61% (inactive) and -52.7% (active) | 70% (inactive) and -92.2% (active) | 33.3% (inactive) and -48.5% (active) | 63.2% (inactive) and 22.7% (inactive) | 0.997% (active) and 17.5% (inactive) |
| c1ccc2cc(C[n+]3ccn(Cc4ccc5ccccc5n4)c3)ccc2c1 | 21.9% (inactive) and 64.5% (inactive) | 14.5% (inactive) and 21.2% (inactive) | -27.2% (active) and 22.9% (inactive) | -2.02% (active) and 23.4% (inactive) | 23.5% (inactive) and 45.4% (inactive) | 11.9% (inactive) and 41.2% (inactive) | 19.7% (inactive) and 60% (inactive) | 13.8% (inactive) and 29.3% (inactive) | -25.3% (active) and -8.7% (active) | 9.07% (active) and 35.4% (inactive) | 96.3% (inactive) and 101% (inactive) | -30.7% (active) and 10.7% (inactive) | 18.9% (inactive) and 33.2% (inactive) | – | 12.4% (inactive) and 23% (inactive) | 4.09% (active) and 14.7% (inactive) | -87.6% (active) and -67.9% (active) | -30.6% (active) and 20.1% (inactive) | 8.97% (active) and 41.2% (inactive) | -1.09% (active) and 10.6% (inactive) |
